ST2 inh: blocks human ST2 binding to IL-33 | Q01638 | AlphaLISA ST2-Fc/biotin-IL-33 interaction, 1 h | inhibition, % for hits at 17 µM | 2.3% of 78,000 active | AID 1259354; in the data active means inhibition above about 30%
Target sequence (Q01638 whole entry, looked up): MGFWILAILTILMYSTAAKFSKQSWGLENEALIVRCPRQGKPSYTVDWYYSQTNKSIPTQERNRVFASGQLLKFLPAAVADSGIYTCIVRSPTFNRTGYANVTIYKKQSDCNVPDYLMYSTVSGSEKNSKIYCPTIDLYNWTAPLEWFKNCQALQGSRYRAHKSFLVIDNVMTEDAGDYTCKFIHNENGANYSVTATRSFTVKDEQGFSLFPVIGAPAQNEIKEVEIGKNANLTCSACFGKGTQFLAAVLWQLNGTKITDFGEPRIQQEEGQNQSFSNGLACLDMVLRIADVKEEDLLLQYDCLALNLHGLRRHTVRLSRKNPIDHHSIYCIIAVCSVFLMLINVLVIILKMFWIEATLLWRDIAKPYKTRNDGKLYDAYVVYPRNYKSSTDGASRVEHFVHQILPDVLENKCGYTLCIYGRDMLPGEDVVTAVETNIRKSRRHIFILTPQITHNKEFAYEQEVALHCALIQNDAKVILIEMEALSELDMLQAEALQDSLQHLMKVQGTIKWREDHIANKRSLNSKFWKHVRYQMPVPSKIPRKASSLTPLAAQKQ
The depositor's hits bear a star; i = inactive. This is one part of a sample in which hits are shown more often than they occur.

SMILES	ST2 inh
NC1=NN(c2ccccc2)CC1	40%*
CC(C)NC(=O)C1CC(=O)N(c2ccc(F)c(Cl)c2)C1 (stereo not given)	i
Cc1ccn2cc(C(=O)N3CCOC(CCCC(C)C)C3)nc2c1 (stereo not given)	i
COC(=O)[C@@H]1C[C@@H](NC(=O)c2c(C)nc3ncccn23)CN1C	i
COc1ccc(C2Nc3ccccc3NC3=C2C(=O)CC(c2ccccc2Cl)C3)cc1O (stereo not given)	i
COc1ccccc1CNC(=O)C1c2cc(OC)c(OC)cc2C(=O)N(C)C1c1ccccc1F (stereo not given)	i
Fc1ccc(C(Nc2ccccn2)c2c[nH]c3ccccc23)cc1 (stereo not given)	i
O=C(CSc1cn(CCNC(=O)c2ccccc2F)c2ccccc12)Nc1ccccc1	i
O=C(O)C1CCN(c2nc(-c3ccc(Br)cc3)cs2)CC1	i
Cn1ccnc1SCC(=O)Nc1ccc(Cl)cc1	i
CC(C)c1noc([C@@H]2C[C@@H](O)CN2Cc2cc3ccccc3o2)n1	38%*
O=[N+]([O-])c1ccc(-c2cnc3ccccc3n2)cc1	31%*
CCc1ccccc1NC(=O)CSc1nc2ccccc2c(=O)n1CCc1ccccc1	i
COc1ccc(-c2noc([C@@H]3C[C@H](NC(=O)Nc4ccc(C)cc4)CN3C)n2)cc1	i
CN1C[C@@H](NS(=O)(=O)c2ccc(C#N)cc2)C[C@H]1c1nc(-c2ccccc2)no1	51%*
CCC1=C(C)/C(=C\c2[nH]c(C)c(CC)c2C)N=C1C	78%*
COc1ccc(C(=O)ON=C2C(C)=CC(=O)C=C2C)cc1	52%*
COC(=O)c1c[nH]n2c(=O)c(Cc3ccc(C)cc3)c(C)nc12	i
COC(=O)c1c(NC(=O)COc2ccccc2Cl)sc2c1CCC2	i
CC(CCc1ccccc1)NC(=O)CSc1nc(-c2ccc3c(c2)OCO3)nc2cc(=O)[nH]n12 (stereo not given)	i
COc1cc(-c2nc3cnccn3c2Nc2ccc3c(c2)OCCO3)ccc1O	i
CN(C)c1ccc(-c2nnc3c(n2)c(=O)n(C)c(=O)n3C)cc1	i
O=C1OC(c2cccc(I)c2)=N/C1=C\c1ccc(Br)cc1	i
CCC1CCCCN1CCCNC(=O)c1cc2cc3ccc(Cl)cc3nc2o1 (stereo not given)	i
COc1ccc2cc3cc(C(=O)Nc4ccc(OC)c(Cl)c4)sc3nc2c1	38%*
SMILES	ST2 inh
COc1ccc(/C=C2\CC(c3ccccc3)=CC2=O)cc1	52%*
Cc1ccc(NCCC(=O)c2ccc(C)o2)cc1	31%*
CC(C)(C)c1ccc(-c2cc(C[C@H]3CNCC[C@H]3CC(=O)NCc3ccc(F)cc3)no2)cc1	i
Cc1cc(NC2CCCCC2)nc(-c2ccccc2O)n1	i
O=C(NCCO)C1CCN(S(=O)(=O)c2ccccc2)CC1	i
O=[N+]([O-])c1cccc(N=Cc2ccc(Br)c([N+](=O)[O-])c2)c1	i
CCOC(=O)c1nn(CCc2scnc2C)c2c1CN(C(=O)c1scc3c1CCCC3)CC2	i
O=[N+]([O-])c1cc2c(cc1C=Nc1ccc(I)cc1)OCO2	i
CC1=NN(c2ccc(Cl)c(Cl)c2)C(=O)/C1=C/c1ccc(C)c([N+](=O)[O-])c1	i
Cc1cccn2c(=O)c(C=NCc3ccccc3)c(NCCO)nc12	i
O=C1c2ccccc2C(=O)C1c1ccc(-c2ccccc2)cc1	i
O=c1n(Cc2cccc(F)c2F)nc(C2CCNCC2)n1Cc1ccccc1	i
Cc1[nH]c2ccccc2c1C(C[N+](=O)[O-])c1ccco1 (stereo not given)	36%*
CN1C(=O)c2ccc(NC(=O)CN3C(=O)c4ccccc4C3=O)cc2C1=O	i
O=C(Nc1ccc(F)cc1F)c1noc2c1CCCC2	i
COc1cc(/C=C/c2cc(O)cc(O)c2)ccc1O	i
COc1ccccc1NC(=O)CSc1nc(O)cc(=O)n1-c1ccccc1C	i
CCCCOc1ccc(C2=N/C(=C\c3ccc([N+](=O)[O-])cc3)C(=O)O2)cc1	i
Cc1cccc(N(CC(=O)Nc2ccccc2Cl)S(=O)(=O)c2ccccc2)c1C	i
Cc1cc(C)cc(OCCN(C)C(=O)c2nc3cccc(C)n3c2F)c1	i
CCOc1ccc(NC(=O)C(=O)NCCN2CCN(C(=O)c3ccc([N+](=O)[O-])cc3)CC2)cc1	i
CCC(C)NC(=O)C(=O)Nc1ccccc1OC (stereo not given)	i
COc1ccc(Nc2nnc(-c3ccc(C)c(S(=O)(=O)N(C)C)c3)c3ccccc23)cc1	i
COc1ccc(C(=O)Nc2c3c(nn2C(C)(C)C)CS(=O)C3)cc1OC (stereo not given)	i
O=[N+]([O-])c1cc(Cl)ccc1NCCNCCO	i
SMILES	ST2 inh
N/C(=N/OC(=O)c1ccc2c(c1)OCO2)c1ccc(Br)cc1	i
COCC(=O)N[C@H]1CCN2C(=O)c3cc(-c4cccc(C)c4C)ccc3NC(=O)[C@@H]2C1	i
Cc1nn(-c2cccc(Cl)c2)c2c1C(c1cccc([N+](=O)[O-])c1)C(C#N)=C(N)O2 (stereo not given)	45%*
N#CC1=C(N)Oc2n[nH]c(-c3ccccc3)c2C1c1cccc(F)c1 (stereo not given)	i
Cc1ccc(-c2nnc3s/c(=C\c4ccc(C)o4)c(=O)n23)cc1	i
CCN(C(=O)c1sc(C)nc1-c1ccccc1)[C@H]1COC[C@@H]1O	i
Fc1cccc2c1NC(c1ccc(Br)cc1)C1CC=CC21 (stereo not given)	42%*
COc1ccc(C(=O)Nc2ccc(N3CCCC3)cc2)cc1OC	35%*
C=CCOc1ccc(C=Nc2ccc(Cl)cc2)cc1	i
O=S(=O)(Cc1noc([C@@H]2C[C@@H](O)CN2Cc2ccc(F)cc2)n1)c1ccc(F)cc1	i
c1cnc(N2CCOCC2)c(CNCc2cccn2-c2nccs2)c1	i
O=C1/C(=C/c2ccccc2[N+](=O)[O-])Sc2ccccc21	31%*
Cc1cc(C)cc(-n2c(=O)c3sccc3n(CC(=O)Nc3ccccc3F)c2=O)c1	i
COc1ccc(-n2c(C)c([N+](=O)[O-])c3ccc(O)cc32)cc1	i
COc1ccc(OC)c(/C=C2\C(=O)N(c3ccc(Cl)c(C(=O)O)c3)N=C2C)c1	i
COc1ccccc1C(CC(=O)O)c1ccc2c(c1)OCO2 (stereo not given)	i
CCOC(=O)c1nn(CCCc2ccccc2)c2c1CN(C(=O)c1n[nH]c3c1CCCC3)CC2	i
O=C1CC(Nc2ccc(N3CCOCC3)cc2)C(=O)N1c1cccc([N+](=O)[O-])c1 (stereo not given)	47%*
CCOC(=O)CNC(=O)c1sc2ncnc(N3CCCCC3C)c2c1C (stereo not given)	i
COCCN1C(=O)N(Cc2cccnc2)C(=O)C12CCN(Cc1nc(-c3ccccc3)cs1)CC2	i
Cc1nccn1-c1c2c(c(C#N)c3nc4ccccc4n13)CCC2	i
CN1CCN(C(=O)c2cccc([N+](=O)[O-])c2)CC1	i
CN(Cc1ccccc1)c1ncccc1CNC(=O)C1(C)CCCO1 (stereo not given)	35%*
N#CC1=C(N)OC2=C(C(=O)CCC2)C1c1ccccc1Br (stereo not given)	i
O=C(CN1CCCC(CCc2ccccc2C(F)(F)F)C1)N1CCOCC1 (stereo not given)	i
Cc1cc(C)c(S(=O)(=O)N2CCN(c3nc(C)cc(N4CCCCC4)n3)CC2)c(C)c1	i
